Test results reported in PubChem BioAssay (NCI).
This is part of a sample that, as a whole, favours compounds with a hit. Of some 79,000 tested, about 15% had one in any assay. Calls of active or inactive are those of the source. Cut-off read from the data, not from the text of the source: active = growth inhibition above about 70%; inactive = the rest.

Columns and labels:
[1] = NCI Yeast Anticancer Drug Screen. Data for the rad52 strain (AID 147);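 note: 0% = growth of vehicle-treated control cultures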; details: S. cerevisiae rad52 mutant growth inhibition, active compounds read high
Procedure, shortened: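 Compounds are applied to a genetically defined yeast strain lacking normal DNA damage repair, and inhibition of growth is expressed relative to cultures given vehicle only.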

[2] = NCI Yeast Anticancer Drug Screen. Data for the wt1 strain (AID 149);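 note: 0% = growth of vehicle-treated wt1 cultures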; details: S. cerevisiae wt1 strain (SPY 50644) growth inhibition, active compounds read high
Procedure, shortened: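 Compounds are added to wt1 yeast cultures. Growth is then measured. Inhibition is expressed relative to vehicle-treated controls.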

[3] = NCI Yeast Anticancer Drug Screen. Data for the rad50EPP+ strain (AID 151);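 note: 0% = growth of vehicle-treated control cultures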; details: S. cerevisiae rad50 mutant strain, active compounds read high
Procedure, shortened: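 Compounds were applied to the rad50EPP+ yeast strain, which bears a defined DNA repair alteration, and growth inhibition was determined relative to vehicle-treated cultures.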

[4] = NCI Yeast Anticancer Drug Screen. Data for the mgt1 strain (AID 153); details: S. cerevisiae mgt1 mutant growth inhibition, active compounds read high
Procedure, shortened: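 Strain: mgt1 yeast, one of a set carrying defined DNA damage repair or cell cycle control alterations. Compound-treated growth compared with vehicle.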

[5] = NCI Yeast Anticancer Drug Screen. Data for the rad50 strain (AID 155);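 note: 0% = growth of vehicle-only cultures of the same strain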; details: S. cerevisiae rad50 strain growth inhibition, active compounds read high
Procedure, shortened: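 Inhibition values express reduced yeast growth in compound-treated cultures relative to vehicle-treated controls.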

[6] = NCI Yeast Anticancer Drug Screen. Data for the mec2-1 strain (AID 157); details: S. cerevisiae mec2-1 strain, active compounds read high
Procedure, shortened: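 Strain: mec2-1 (DNA repair/cell cycle alteration). Compound exposure, then growth measured; inhibition expressed relative to vehicle.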

[7] = NCI Yeast Anticancer Drug Screen. Data for the rad14 strain (AID 159);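 note: 0% = growth of vehicle-treated control cultures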; details: S. cerevisiae rad14 strain growth inhibition, active compounds read high
Procedure, shortened: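 A mutant yeast strain defective in DNA damage repair is treated with compound; inhibition of its growth is scored against untreated, vehicle-exposed cultures.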

[8] = NCI Yeast Anticancer Drug Screen. Data for the sgs1 mgt1 strain (AID 161);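 note: 0% = growth of cultures given vehicle only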; details: S. cerevisiae sgs1 mgt1 strain, active compounds read high
Procedure, shortened: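 Test agents were incubated with a DNA-repair-mutant yeast strain. Growth was then read and compared against vehicle-treated controls.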

[9] = NCI Yeast Anticancer Drug Screen. Data for the CLN2oe strain (AID 163);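 note: 0% = growth of vehicle-only control cultures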; details: S. cerevisiae CLN2oe strain, active compounds read high
Procedure, shortened: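 Growth of a genetically modified yeast strain is measured after compound exposure and compared with cultures given vehicle alone.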

[10] = NCI Yeast Anticancer Drug Screen. Data for the cln2 rad14 strain (AID 165);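 note: 0% = growth equal to vehicle treated cultures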; details: S. cerevisiae cln2 rad14 strain, active compounds read high
Procedure, shortened: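 Compounds are applied to the cln2 rad14 yeast strain, and growth is then compared with that of vehicle-treated cultures to give inhibition.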

[11] = NCI Yeast Anticancer Drug Screen. Data for the bub3 strain (AID 167); details: S. cerevisiae bub3 mutant strain, active compounds read high
Procedure, shortened: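 Steps: expose the mutant yeast strain to compound; grow alongside vehicle-treated cultures; measure growth; express inhibition against the vehicle cultures.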

[12] = NCI Yeast Anticancer Drug Screen. Data for the wt2 strain (AID 169);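 note: 0% = growth of vehicle-treated yeast cultures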; details: S. cerevisiae wt2 strain growth inhibition, active compounds read high
Procedure, shortened: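 This strain belongs to a panel of yeast strains with defined genetic alterations in DNA damage repair or cell cycle control. Compounds are applied, and growth inhibition is measured against vehicle-treated cultures.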

[13] = NCI Yeast Anticancer Drug Screen. Data for the mlh1 strain (AID 171);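 note: 0% = growth of vehicle-treated control cultures of the same strain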; details: S. cerevisiae mlh1 strain growth inhibition, active compounds read high
Procedure, shortened: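 Growth of the mutant yeast strain after compound exposure, expressed as inhibition relative to vehicle-only controls.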

[14] = NCI Yeast Anticancer Drug Screen. Data for the sgs1 strain (AID 173);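 note: 0% = growth of vehicle-only control cultures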; details: S. cerevisiae sgs1 mutant, active compounds read high
Procedure, shortened: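 Growth of a yeast strain bearing a defined genetic alteration is measured after compound treatment. Inhibition is expressed relative to vehicle-only controls.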

[15] = NCI Yeast Anticancer Drug Screen. Data for the mlh1 rad18 strain (AID 175); details: S. cerevisiae mlh1 rad18 strain growth inhibition, active compounds read high
Procedure, shortened: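 Read-out is yeast growth inhibition, calculated against vehicle-only controls. The compound was applied to a strain engineered with DNA damage repair alterations.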

[16] = NCI Yeast Anticancer Drug Screen. Data for the rad18 strain (AID 177); details: S. cerevisiae rad18 mutant growth inhibition, active compounds read high
Procedure, shortened: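 Growth of the mutant yeast strain after compound exposure, normalised to vehicle-only cultures.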

[17] = at 5.0 µM (retest, dose inferred, filed as 0.5)
[18] = at 50.0 µM (retest, dose inferred, filed as 5.0)

Measured: growth inhibition

O=C(NNc1ccccc1)C(CCCCNS(=O)(=O)Cc1ccccc1)NS(=O)(=O)Cc1ccccc1 (stereo not drawn)
active: [1]; at 100.0 µM 72% | [5]; at 100.0 µM 85% | [11]; at 33.0 µM 87% | [11]; [18] 86% | [15]; at 50.0 µM 75.2% | [16]; at 33.0 µM 90%
inactive: [1]; at 1.2 µM 3% | [1]; at 3.7 µM 9% | [1]; at 11.0 µM 29% | [1]; at 33.0 µM 46% | [2]; at 1.2 µM 4% | [2]; at 3.7 µM 9% | [2]; at 11.0 µM 26% | [2]; at 33.0 µM 44% | [2]; at 100.0 µM 54% | [3]; at 1.2 µM 3% | [3]; at 3.7 µM 10% | [3]; at 11.0 µM 25% | [3]; at 33.0 µM 55% | [3]; at 100.0 µM 68% | [4]; at 1.2 µM 0% | [4]; at 3.7 µM 11% | [4]; at 11.0 µM 13% | [4]; at 33.0 µM 18% | [4]; at 100.0 µM 18% | [5]; at 1.2 µM 5% | [5]; at 3.7 µM 10% | [5]; [17] 18% | [5]; at 11.0 µM 36% | [5]; at 33.0 µM 56% | [5]; [18] 53% | [5]; at 50.0 µM 51.2% | [6]; at 1.2 µM -2% | [6]; at 3.7 µM 8% | [6]; [17] 5% | [6]; at 11.0 µM 25% | [6]; at 33.0 µM 48% | [6]; [18] 34% | [6]; at 50.0 µM 26.4% | [6]; at 100.0 µM 39% | [7]; at 1.2 µM 0% | [7]; at 3.7 µM 1% | [7]; at 11.0 µM 3% | [7]; at 33.0 µM 13% | [7]; at 100.0 µM 18% | [8]; [17] 10% | [8]; [18] 54% | [8]; at 50.0 µM 51.5% | [9]; at 1.2 µM 1% | [9]; at 3.7 µM 6% | [9]; at 11.0 µM 31% | [9]; at 33.0 µM 51% | [9]; at 100.0 µM 44% | [10]; [17] 5% | [10]; [18] 46% | [10]; at 50.0 µM 14.8% | [11]; at 1.2 µM 1% | [11]; at 3.7 µM 3% | [11]; [17] 11% | [11]; at 11.0 µM 44% | [11]; at 50.0 µM 53.6% | [11]; at 100.0 µM 47% | [12]; at 1.2 µM 2% | [12]; at 3.7 µM 6% | [12]; at 11.0 µM 22% | [12]; at 33.0 µM 28% | [12]; at 100.0 µM 51% | [13]; at 1.2 µM 1% | [13]; at 3.7 µM 1% | [13]; at 11.0 µM 11% | [13]; at 33.0 µM 32% | [13]; at 100.0 µM 44% | [14]; at 1.2 µM 2% | [14]; at 3.7 µM 7% | [14]; at 11.0 µM 25% | [14]; at 33.0 µM 42% | [14]; at 100.0 µM 68% | [15]; [17] 14% | [15]; [18] 56% | [16]; at 1.2 µM 2% | [16]; at 3.7 µM 19% | [16]; at 11.0 µM 62% | [16]; at 100.0 µM 50%
